# Several values for one entry are separate records, joined by “and”; a condition that tells them apart may be missing. Equal entries are not always repeated. Screen size: about 330,000 compounds; about 5,800 (1.8%) were called active. This is one part of a sample in which actives are shown more often than they occur. Cut-off read from the data, not from the text of the source: active = inhibition mostly above about 38% (no sharp cut-off); inactive = mostly below about 40%. Where a structure was tested more than once in an assay, its records may differ in their call.
# Target: Orexin/Hypocretin receptor type 1 (Homo sapiens) (UniProt O43613)
# Sequence (O43613 whole entry, looked up): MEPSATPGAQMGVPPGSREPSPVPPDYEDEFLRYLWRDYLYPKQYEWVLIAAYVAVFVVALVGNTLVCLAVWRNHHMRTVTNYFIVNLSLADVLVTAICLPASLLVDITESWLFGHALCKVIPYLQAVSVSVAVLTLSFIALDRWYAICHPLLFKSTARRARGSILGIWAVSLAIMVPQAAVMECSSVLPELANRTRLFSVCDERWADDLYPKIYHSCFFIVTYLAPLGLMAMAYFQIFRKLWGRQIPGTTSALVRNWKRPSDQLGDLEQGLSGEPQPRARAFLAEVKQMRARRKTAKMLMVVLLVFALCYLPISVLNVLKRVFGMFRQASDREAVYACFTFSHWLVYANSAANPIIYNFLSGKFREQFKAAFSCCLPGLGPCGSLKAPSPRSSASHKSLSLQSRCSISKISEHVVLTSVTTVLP
# Assay: blocks the human orexin 1 receptor (AID 485270);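 note: 0% = agonist challenge alone and 100% = reference antagonist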
# Settings: OX1R-expressing cells, FRET antagonist read-out; at 6.6 µM; stronger effect = higher value
row,Structure (SMILES),inhibition
1,CC1(C(=O)N/N=C/c2cc3c(cc2Br)OCO3)CC1(Br)Br (stereo not given),26.7% (inactive)
2,Cc1cc(=O)oc(C)c1C(=O)NCCN(C)Cc1ccccc1,98.2% (active)
3,Cc1cccc(-c2noc(-c3ccc(F)cc3)n2)c1,1.69% (inactive)
4,Cc1cc(C)nc(N/N=C/c2ccc([N+](=O)[O-])o2)n1,60.5% (active)
5,COc1ccc(NC(=O)C2CCCN(S(=O)(=O)c3cccc4cccnc34)C2)cc1 (stereo not given),4.36% (inactive)
6,O=C(CSc1nc2ccccc2c(=O)n1Cc1ccc(F)cc1)NCC1CCCO1 (stereo not given),4.49% (inactive)
7,O=C(COC(=O)c1cccnc1Cl)NC(=O)NC1CCCCC1,0.57% (inactive)
8,CN(CC(=O)Nc1ccc(C(N)=O)cc1)S(=O)(=O)c1ccc2c(c1)OCCO2,6.44% (inactive)
9,COc1ccccc1-c1nnc(-c2ccc(F)cc2)o1,4.73% (inactive)
10,CCCCOc1ccc(C(=O)NCC(=O)OCC(=O)c2c(N)n(C)c(=O)n(C)c2=O)cc1,4.34% (inactive)
11,COc1ccc(S(=O)(=O)N2CCN(c3cnccn3)CC2)cc1,16.4% (inactive)
12,CCN(CC)CCN1C(=O)C(=O)/C(=C(/O)c2ccc(OC)c(OC)c2)C1c1ccccn1 (stereo not given),51.5% (active)
13,CCNC(=O)N(CC)C[C@H]1N[C@@](CC)(C(=O)OC)[C@H]2C(=O)N(Cc3ccccc3)C(=O)[C@@H]12,-4.57% (inactive)
14,COc1ccccc1N1CC(C(=O)NCCN2C(=O)S/C(=C\c3cccnc3)C2=O)CC1=O (stereo not given),29.4% (inactive)
15,O=C1c2ccccc2C(=O)c2c1cccc2N1CCN(C/C=C/c2ccccc2)CC1,20.4% (inactive)
16,COc1cc(NC(=O)COC(=O)c2ccc([N+](=O)[O-])s2)cc(OC)c1OC,47.4% (active)
17,Cc1ccc(S(=O)(=O)N2CCN(c3ncnc4ccccc34)CC2)cc1,25.9% (inactive)
18,CSCCC(NC(=O)c1ccc(=O)n(C)n1)c1nc2ccccc2[nH]1 (stereo not given),12.2% (inactive)
19,CC1O[C@H](OC2C(COC3OC(CO)C(O)[C@H](O)C3O)OC(OC3CC[C@]4(C)C(CC[C@@]5(C)[C@@H]4C=C[C@]46OC[C@@]7(CCC(C)(C)C[C@H]74)C(O)C[C@@]56C)C3(C)C)C(O)C2O)C(O)C(O)C1O (stereo not given in full),0.25% (inactive)
20,Cc1cccc(NS(=O)(=O)c2ccc(C)c(C(N)=O)c2)c1,19.2% (inactive)
21,CC1CCCCC12NC(=O)N(CC(=O)N1CCN(c3ccccc3)CC1)C2=O (stereo not given),-1.13% (inactive)
22,O=C(N/N=C/c1sc(N2CCCCC2)nc1-c1cccs1)c1cccnc1,111% (active)

row,Structure (SMILES),inhibition
1,Cc1ccsc1C(=O)NCCc1ccco1,7.13% (inactive)
2,Cc1ccc(-c2c[n+](=O)c3c(n2[O-])CCC3)cc1,17.4% (inactive)
3,O=C(Cc1ccccc1)NNS(=O)(=O)c1ccc([N+](=O)[O-])cc1,42% (inactive)
4,Cc1cccc(-n2ncc3c(=O)[nH]c(SCC(=O)Nc4cc(C)on4)nc32)c1,10.5% (inactive)
5,COc1ccc(NC(=O)CSc2nnc(-c3cccs3)n2Cc2ccco2)cc1OC,41.6% (active)
6,CCC1C(=O)c2ccccc2N(C)C1=O (stereo not given),17.9% (inactive)
7,COc1cccc(NC(=O)NCc2ccc(F)cc2)c1,-5.5% (inactive)
8,O=[N+]([O-])c1ccc(NCCCO)c(C(F)(F)F)c1,28.9% (inactive)
9,Cc1ccc(NC(=O)CN(C)CC(=O)Nc2cccc(F)c2)cc1[N+](=O)[O-],30% (inactive)
10,CNC(=O)CN1C(=O)NC(c2ccccc2)(c2ccccc2)C1=O,27% (inactive)
11,O=C(CCN1C(=O)c2ccccc2C1=O)Nc1ccncc1,21.2% (inactive)
12,CC1CCCCN1CCCNC(=O)Cn1ncc2c([nH]c3ccccc32)c1=O (stereo not given),4.31% (inactive)
13,COC(=O)Cn1c2ccc(C)cc2c2nc(C)sc21,11.6% (inactive)
14,Cc1noc(C)c1S(=O)(=O)N(C)C[C@H]1Oc2c(NC(=O)Nc3ccc4c(c3)OCO4)cccc2C(=O)N([C@H](C)CO)C[C@@H]1C,2.76% (inactive)
15,Cc1ccc(C)c(-c2nnc(NC(=O)CS(=O)(=O)c3ccccc3)o2)c1,12.7% (inactive)
16,CC[C@]12c3[nH]c4ccc(Cl)cc4c3CCN1C(=O)[C@@H](CC(=O)NCCN1CCOCC1)C[C@@H]2C(=O)N1CCN(C(=O)C2CC2)CC1,3.88% (inactive)
17,O=C(COC(=O)/C=C/c1ccc(Br)o1)Nc1cccc(S(=O)(=O)N2CCOCC2)c1,4.21% (inactive)
18,Cc1ccccc1NC(=O)CSC(=O)c1ccccc1,3.63% (inactive)
19,CCOC(=O)C1CCN(c2ccc(C(=O)O)cc2[N+](=O)[O-])CC1,57.8% (inactive)
20,O=C(Cn1c[n+](CC(=O)c2ccc([N+](=O)[O-])cc2)cn1)c1ccc([N+](=O)[O-])cc1,41% (active) and 49.5% (inactive)
21,CN(CCc1ccccc1)C(=O)c1cccc(NC(=O)Cc2ccc([N+](=O)[O-])cc2)c1,14.3% (inactive)
22,CC[C@]12c3[nH]c4ccc(OC)cc4c3CCN1C(=O)C(CC(=O)NCc1ccco1)C[C@@H]2C(=O)N1CCN(C(=O)C2CC2)CC1 (stereo not given in full),6.49% (inactive)

row,Structure (SMILES),inhibition
1,O=C(NCc1ccccc1Cl)C1CCCN1S(=O)(=O)c1ccc(F)cc1 (stereo not given),2.31% (inactive)
2,O=C(Nc1ccc(N2CCOCC2)cc1)c1cccc(S(=O)(=O)N2CCOCC2)c1,1.87% (inactive)
3,COc1ccc(-c2cc(C(=O)N(C)Cc3ccc(OC)c(OC)c3OC)c3ccccc3n2)cc1OC,39.4% (inactive)
4,COc1ccc(C2(c3ccc(OC)cc3)NC(=O)N(CC(=O)Nc3cc(C)on3)C2=O)cc1,14% (inactive)
5,COc1ccc(Br)cc1CN(C)CC(=O)Nc1cc(Cl)cc(Cl)c1,22.9% (inactive)
6,Cn1cnnc1Sc1ccc(S(C)(=O)=O)cc1[N+](=O)[O-],95.8% (active)
7,CCCCNc1c(-c2cccc(Sc3ccc(OC)cc3)c2)nc2ccccn12,32.8% (inactive)
8,CN(C)CCNC(=O)c1[nH]nc2c1CCc1ccccc1-2,3.78% (inactive)
9,CC(C)(C)OC(=O)C[C@H]1C/C=C\C[C@@H](CC(=O)N[C@H](CO)Cc2ccccc2)C(=O)NC[C@@H](c2ccccc2)OC1=O,8.19% (inactive)
10,CN(CCO)S(=O)(=O)c1ccc2c(c1)C(=O)c1cc(S(=O)(=O)N(C)CCO)ccc1-2,57.6% (active)
11,CCOc1ccc(Br)cc1S(=O)(=O)Nc1ccc(S(=O)(=O)Nc2cc(C)on2)cc1,-0.05% (inactive)
12,Cc1cc(C(=O)Nc2nnc(C3CC3)s2)c(C)s1,7.15% (inactive)
13,CC(=O)Nc1ccc(S(=O)(=O)Nc2ccc(N3CCCCC3)cc2)cc1,16.6% (inactive)
14,Cn1nnc2cc(C(=O)NCCC3=CCCCC3)ccc21,20.7% (inactive)
15,CCn1ccnc1CN(C)C(=O)c1cc(COc2ccc(Cl)cc2OC)on1,16.5% (inactive)
16,COc1ccc(N(C)S(=O)(=O)c2ccc3c(c2)CC(C)N3C(=O)C2CC2)c(OC)c1 (stereo not given),13.5% (inactive)
17,O=C(CCc1ccccc1)Nc1ncc([N+](=O)[O-])s1,52.7% (active)
18,O=C(Cn1cnc2cc([N+](=O)[O-])ccc2c1=O)NC(=O)NCc1ccccc1,23.1% (inactive)
19,Cc1cc(OCCCC(=O)NCCN2C(=O)S/C(=C\c3cccnc3)C2=O)ccc1Cl,97.5% (active)
20,C=CC[C@@H](Cc1ccc(F)cc1)C(=O)OC[C@H]1CCCN1C(=O)[C@H](CC=C)CC(=O)N(CCO)Cc1ccccc1,5.09% (inactive)
21,CCCCNS(=O)(=O)CCNCc1ccccc1OC,5.19% (inactive)
22,CNC[C@H]1Oc2c(NC(=O)C3CCCCC3)cccc2C(=O)N([C@H](C)CO)C[C@@H]1C,6.17% (inactive)

row,Structure (SMILES),inhibition
1,Cc1cc(C)c(C#N)c(SCc2[nH]nc3c2C(c2ccccc2)C(C#N)=C(N)O3)n1 (stereo not given),60.2% (active)
2,Cc1noc(C)c1S(=O)(=O)N(C)C[C@H]1Oc2ccc(NC(=O)C3CC3)cc2C(=O)N([C@H](C)CO)C[C@@H]1C,3.87% (inactive)
3,O=C(Nc1ccccc1C(=O)Nc1ccncc1)c1ccc([N+](=O)[O-])cc1,16.2% (inactive)
4,O=C(COc1ccccc1F)NNC(=O)c1cc(Br)ccc1Cl,12.4% (inactive)
5,COc1cccc(NC(=O)CN(C)C(=O)c2ccccc2CCc2ccccc2)c1,67.5% (active)
6,Cc1ccc(S(=O)(=O)N2CCN(C(=O)Cn3c(=O)cnc4ccccc43)CC2)c(C)c1,16.2% (inactive)
7,c1ccc(-c2nnc(SCc3nc4ccccc4[nH]3)o2)cc1,16.7% (inactive)
8,O=C(C1CCCN(S(=O)(=O)c2ccc([N+](=O)[O-])cc2)C1)N1CCCCC1 (stereo not given),66.7% (active)
9,O=C(Nc1cc(S(=O)(=O)N2CCOCC2)ccc1N1CCOCC1)c1c(F)cccc1Cl,8.73% (inactive)
10,O=C1C(=O)N(CCN2CCOCC2)C(c2cccc(Cl)c2)/C1=C(/O)c1ccc2c(c1)OCO2 (stereo not given),13.6% (inactive)
11,COc1ccc(CNC(=O)C[C@H]2C[C@H](C(=O)N3CCOCC3)[C@@]3(CCC4CCCC4)c4[nH]c5ccc(Cl)cc5c4CCN3C2=O)cc1OC,0.33% (inactive)
12,COc1cccc(NC(=O)COC(=O)c2ccc3ccccc3n2)c1,10.5% (inactive)
13,COc1cc(OC)c(C(=O)NNC(=O)c2ccccc2-n2cccc2)cc1OC,10.5% (inactive)
14,Cc1ccc(Br)c(NS(=O)(=O)c2cccc(C(=O)N3CCNC(=O)C3)c2)c1,3.06% (inactive)
15,COc1cc(OC)c(NC(=O)c2ccc(Br)o2)cc1Cl,81.8% (active)
16,Cc1ccc(NC(=O)C2CCC(C(C)(C)C)CC2)cc1S(=O)(=O)N1CCOCC1 (stereo not given),13.3% (inactive)
17,COc1cccc(C(=O)NC(=O)Nc2nc(C)cc(C(F)(F)F)n2)c1,64.4% (active)
18,CCCC/C(C)=N/NC(=O)NC1CCCCC1,10.5% (inactive)
19,O=C(OCCN1C(=O)c2ccccc2C1=O)[C@@H]1CC(O)CN1S(=O)(=O)c1ccccc1[N+](=O)[O-] (stereo not given in full),7.02% (inactive)
